GPR32 ag: GPR32 (DRV1) agonism, beta-arrestin recruitment; O75388; CHO-K1 GPR32 beta-arrestin PathHunter luminescence, 90 min; zero percent set by DMSO-only wells; activation, % at 76.9 µM; 48,000 compounds, 2.5% hits; AID 1346428;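 active = activation of at least 60% and not above a set upper limit, about 1 call in 100 departs from these limits; inconclusive = activation of 40% to 60%, or above that upper limit; inactive = activation under 40%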; also: 0% is about no effect
Target sequence (O75388 whole entry, looked up): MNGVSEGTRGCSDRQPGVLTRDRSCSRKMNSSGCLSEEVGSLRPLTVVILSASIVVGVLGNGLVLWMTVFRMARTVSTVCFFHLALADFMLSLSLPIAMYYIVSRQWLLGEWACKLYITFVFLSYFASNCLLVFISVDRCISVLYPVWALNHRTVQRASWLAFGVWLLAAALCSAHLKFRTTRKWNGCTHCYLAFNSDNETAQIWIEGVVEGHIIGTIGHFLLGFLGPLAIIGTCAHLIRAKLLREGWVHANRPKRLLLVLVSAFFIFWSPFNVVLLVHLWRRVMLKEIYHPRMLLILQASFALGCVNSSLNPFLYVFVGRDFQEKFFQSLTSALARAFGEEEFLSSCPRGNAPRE
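Cells are plated overnight, treated with compounds in DMSO for 90 minutes at 37 °C, and developed with PathHunter detection reagent for 1 hour before luminescence is read; signal reflects beta-arrestin binding to GPR32 in engineered CHO-K1 cells.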
TSG101-PTAP inh: blocks PTAP binding to human TSG101, validation. Q99816. Fluorescence polarization, FITC-PTAP peptide/Tsg101, 20 min. Potency, µM (highest dose often 115 µM), most hits filed as inhibitors. 44,000 tested, under 10 active; also: potency is read from the fitted curve at half-maximal effect; 0% is about no effect
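Steps: Tsg101 binding domain (10 uM final) in HEPES pH 7.5/NaCl/Tween 20/EDTA/TCEP; add compound; add FITC-PTAP peptide (50 nM final); incubate 20 min r.t.; read polarization.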
B2AR arrestin ag: agonists recruiting beta-arrestin to human beta2-adrenergic receptor | HTLA Tango cells, beta-arrestin recruitment, luciferase luminescence, 18 h | Potency, µM (series often up to 46.1 µM), hits mostly activators | 44,000 tested, under 10 active;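 also: potency is read from the fitted curve at half-maximal effect; 0% = DMSO and full agonism = EC100 isoproterenol or metaproterenol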
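Luminescence read-out: arrestin recruitment to recombinant beta2-AR releases tTA, inducing luciferase. Cells exposed 18 hr at 37 degrees C to up to 46 microM compound; %Activity from corrected signal, concentration-response curves classified by r2, magnitude and efficacy.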
GALK inhibitor: inhibits human galactokinase; recombinant GALK, Kinase-Glo ATP luminescence, 1 h; Potency, µM (series often up to 57.5 µM), for inactives: at the highest dose activity, negative = inhibition, usual class: inhibitors; 44,000 tested, under 10 active; AID 1347072;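 also: plate controls were full GALK reaction for no effect and reaction lacking GALK for full effect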
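Compounds were pinned into ATP buffer, then GALK-galactose mix was added (final 5 nM enzyme, 35 uM ATP, 100 uM galactose, pH 8.0). After 1 h at room temperature, Kinase-Glo Plus was added and luminescence read.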
FH mod: Identification of activators of human fumarate hydratase by quantitative high-throughput screening; FH coupled MDH/diaphorase resazurin fluorescence, 15 min; Fumarate hydratase, mitochondrial (Homo sapiens), P07954; Potency, µM (series often up to 79.9 µM), for inactives: at the top dose activity change, negative = inhibition, actives largely listed as inhibitors; 54,000 compounds, 0.22% hits; also: potency is read from the fitted curve at half-maximal effect; % is scaled to controls: 0 for no effect and ±100 for the full control effect; the screen sought activators but most active calls are inhibition curves; nearly all actives have a fitted effect of over 45% in size
NTMT1 inh: inhibitors of human N-terminal methyltransferase NTMT1. NTMT1 MTase-Glo SAH luminescence, purified enzyme. Potency, µM (top dose mostly 114 µM), inactives show at the top dose activity change, negative = inhibition, hits mostly inhibitors. 59,000 compounds, 2.5% hits. AID 1645870;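 also: potency is read from the fitted curve at half-maximal effect; plate controls were DMSO vehicle for no effect and no enzyme for full effect; nearly all actives have a fitted effect of over 65% in size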
Target sequence (Q9BV86 whole entry, looked up): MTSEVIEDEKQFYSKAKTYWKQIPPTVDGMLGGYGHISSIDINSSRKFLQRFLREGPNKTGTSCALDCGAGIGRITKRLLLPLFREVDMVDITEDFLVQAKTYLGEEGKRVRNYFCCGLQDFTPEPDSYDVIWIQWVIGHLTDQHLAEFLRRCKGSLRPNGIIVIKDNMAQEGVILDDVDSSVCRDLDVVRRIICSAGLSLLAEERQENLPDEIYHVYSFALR
Starred values were filed as active, the others as inactive; i = inactive; ? = inconclusive; / = no result shown; ! = not active in a repeat; [ ] = remark or other dose. This is a sample that favours compounds with a hit; in the whole collection about 3.7% have one here. Unless noted, calls follow the shape of the dose curve; as a rule, active = well fitted curve in the direction sought with a large enough effect; inconclusive = small, poorly fitted or top-dose-only effect, or another doubt; inactive = no such curve, though single readings can be large; an effect the other way counts as inactive or inconclusive.

SMILES | GPR32 ag | TSG101-PTAP inh | B2AR arrestin ag | GALK inhibitor | FH mod | NTMT1 inh
Cc1oc(-c2ccc(C(=O)NCc3ccccc3)cc2)nc1CS(=O)(=O)c1ccccc1 | ? | i | i | -5% | -2% | ?
COc1ccccc1OCCCSc1nc(-c2ccc(C(C)(C)C)cc2)nc2cc(=O)[nH]n12 | 75* | i | i | -1% | / | /
O=C(NCCc1ccccc1)C1CCN(c2nc(-c3ccc(Br)cc3)cs2)CC1 | / | / | / | / | / | 5µM*
CCOC(=O)c1cnn(-c2ccc(C(=O)Nc3cc(OC)c(OC)c(OC)c3)cc2)c1N | -3 | i | i | -1% | -24% | 89µM*
Cc1oc2ncnc(N3CCCCC3)c2c1C(=O)Nc1cccc(F)c1 | -29 | i | i | -1% | -17% | -24%
Cc1cc(C)c(Cn2c(CCNC(=O)c3ccco3)nc3ccccc32)c(C)c1 | 68* | i | i | -9% | / | /
Cc1cc(C)cc(NC(=O)c2cccc(C(=O)Nc3cc(C)cc(C)c3)c2)c1 | -1 | i | i | -5% | / | /
CC(=CC(=O)Nc1ccccc1C(=O)O)c1ccc2ccccc2c1 | / | / | / | / | -3%[53.3 µM] | 34µM*
COc1ccc(/C=C\c2cc(OC)c(OC)c(OC)c2)cc1O | / | / | / | / | / | -17%
O=C1NC(=O)C(=Cc2ccc(-c3ccc(F)cc3O)o2)S1 | / | / | / | / | -27%[53.3 µM] | 24µM*
CCc1ccc(CN2CCc3nc(N4CCN(CC)CC4)ncc3C2)cc1 | -29 | i | i | -2% | 2% | 3%
CC(C)c1ccccc1-c1nc(NCc2ccc(-c3cccnc3)cc2)c2ccsc2n1 | / | / | / | / | / | 1%
Cc1ccccc1Nc1c(-c2c[nH]c3ccccc23)nc2cccc(C)n12 | 63* | i | i | 2% | ? | 3%
O=C(c1ccc(Nc2nccc(-c3cc4ccccc4s3)n2)cc1)N1CCC(N2CCCC2)CC1 | / | / | / | / | -13% | 28µM*!
COc1ccc(NS(=O)(=O)c2ccc(-n3cccn3)cc2)cc1OC | 14 | i | i | 0% | -1% | 14%
Cc1ccc(Cl)cc1NS(=O)(=O)c1ccc2c(c1)NC(=O)CCS2 | 94* | i | i | 2% | -8% | 21%
O=C(COc1ccccc1Cl)Nc1ccc2nc(SCC(=O)N3CCOCC3)sc2c1 | 3 | i | i | 0% | -3% | -4%
Cc1cc2ccccc2n1CCNC(=O)c1cccc(Cl)c1 | 116* | i | i | 1% | -17% | 0%
CCOC(=O)c1c(NC(=O)c2ccccc2C)sc2c1CCCC2 | -7 | i | i | 10% | -5% | 89µM*
O=C(NCCc1csc(-c2ccc(F)cc2)n1)c1c(F)cccc1Cl | 45 | i | i | 2% | -21% | 1%
O=c1cc(-c2ccccc2)oc2cc(O)c(O)c(O)c12 | / | / | / | / | ? | 28µM*!
Cc1ccc(-n2ncc3c(NC4CCCCC4)ncnc32)cc1 | 22 | i | i | 0% | 4% | 3%
CC(=O)c1cccc(NC(=O)CN2C=NS(=O)(=O)c3ccc(C)cc32)c1 | -5 | i | i | 2% | 0% | 4%
CCOC(=O)c1c(-c2ccc(C)o2)csc1NC(=O)CSc1nnnn1-c1ccccc1 | / | / | / | / | / | 3.5µM*
O=c1[nH]cnc2nc[nH]c12 | 82* | / | / | / | -2%[53.3 µM] | 22µM*
SMILES | GPR32 ag | TSG101-PTAP inh | B2AR arrestin ag | GALK inhibitor | FH mod | NTMT1 inh
CC(=O)N1CCN(C(=O)COC(=O)c2ccc([S+](C)(=O)[O-])c([N+](=O)[O-])c2)CC1 | / | / | / | / | / | 13%[57.5 µM]
Cc1ccc(S(=O)(=O)Nc2ccc3nc(-c4ccc(F)cc4)oc3c2)cc1 | 66* | i | i | -12% | ? | 7%
Oc1cc(O)cc(/C=C/c2ccc(O)c(O)c2)c1 | 17 | / | / | / | 3.5µM*! | 35µM*
CC(=O)Nc1sc2c(c1-c1ccc(OC(F)(F)F)cc1)CCNC2 | / | / | / | / | / | 0%
CNc1nc(-c2ccc3c(N)n[nH]c3c2)cc(N2C[C@@H](C(=O)NC3CCCCC3)CC[C@H]2C)n1 | / | / | / | / | / | 2%
CCCOc1ccc(CNC(=O)C2CCN(c3nc4ccccc4nc3C(F)(F)F)CC2)cc1 | 7 | i | i | 2% | 2% | 1%
O=C(COc1ccc(Cl)cc1)NCCc1csc(-c2ccc(F)cc2)n1 | 109* | i | i | 2% | 3% | 21%
O=C(Cc1ccc(Cl)c(Cl)c1)Nc1ccc(S(=O)(=O)O)cc1 | / | / | / | / | / | 27%
CSc1ccc(CNC(=O)Cn2ccc3cc(S(=O)(=O)N4CCCC4)ccc32)cc1 | 20 | i | i | -2% | -45% | -1%
CC1(C)SCCN(S(=O)(=O)c2ccc(OCC#CCO)cc2)[C@H]1C(=O)NO | / | / | / | / | / | 3%
O=S(=O)(Nc1ccc(F)cc1F)c1ccc(-n2cccn2)cc1 | 75* | i | i | 2% | -6% | 2%
COc1ccc(NC(=O)Nc2cccc(-c3cn4cccnc4n3)c2)cc1 | 77* | i | i | 5% | -6% | ?
Cc1ccc(OCCn2c(CCNC(=O)c3cccc(N)c3)nc3ccccc32)cc1 | / | / | / | / | / | 0%[57.5 µM]
CCOc1ccc(CNC(=O)Cn2ccc3cc(S(=O)(=O)N4CCCCC4)ccc32)cc1 | 77* | i | i | -1% | ? | -2%
Cc1cccc(C(=O)Nc2ccc3oc(-c4cccc5c(Br)cccc45)nc3c2)c1 | 16 | i | i | 0% | -10% | -1%
COc1ccccc1-c1cc(C(=O)Nc2c(C)nn(Cc3ccc(Cl)cc3)c2C)no1 | 72* | i | i | 0% | / | /
N[C@@H](CC(=O)O)C(=O)Nc1ccc(Cl)cc1C(=O)c1ccc[nH]1 | / | / | / | / | / | 3%
Cc1cc(NS(=O)(=O)c2ccc(NC(=O)Cc3ccc(Cl)cc3)cc2)no1 | / | / | / | / | / | 10%[57.5 µM]
CCC(C)NC(=O)c1ccc2c(c1)sc1nc(-c3ccc(OC)cc3)cn12 (centres undefined) | 81* | i | i | 0% | -3% | 8%
N#Cc1cccnc1N1CCN(C(=O)c2cccc(Cc3n[nH]c(=O)c4ccccc34)c2)CC1 | / | / | / | / | / | -2%
